# Columns and labels:
# Details in all cases: concentration: 1 μM, replicates: in singlicate; n = 1
# NEK4 = tested on: NEK4
# NEK5 = tested on: NEK5
# NEK6 = tested on: NEK6
# NEK7 = tested on: NEK7
# NEK9 = tested on: NEK9
# NIK = tested on: T1, NIK
# T1 construct: gene MAP3K14
# NIM1 = tested on: T2, NIM1
# T2 construct: gene MGC42105
# NLK = tested on: NLK
# OSR1 = tested on: T3, OSR1
# T3 construct: gene OXSR1
# PAK1 = tested on: PAK1
# PAK2 = tested on: PAK2
# PAK3 = tested on: PAK3
# PAK4 = tested on: PAK4
# PAK6 = tested on: PAK6
# PAK7 = tested on: PAK7
# PCTK1 = tested on: T4, PCTK1
# T4 construct: gene CDK16
# PCTK2 = tested on: T5, PCTK2
# T5 construct: gene CDK17
# PCTK3 = tested on: T6, PCTK3
# T6 construct: gene CDK18
# PDGFRA = tested on: PDGFRA
# PDGFRB = tested on: PDGFRB
# 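Also: KINOMEscan kinase panel screen.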
SMILES,%Inh (NEK4) [%],%Inh (NEK5) [%],%Inh (NEK6) [%],%Inh (NEK7) [%],%Inh (NEK9) [%],%Inh (NIK) [%],%Inh (NIM1) [%],%Inh (NLK) [%],%Inh (OSR1) [%],%Inh (PAK1) [%],%Inh (PAK2) [%],%Inh (PAK3) [%],%Inh (PAK4) [%],%Inh (PAK6) [%],%Inh (PAK7) [%],%Inh (PCTK1) [%],%Inh (PCTK2) [%],%Inh (PCTK3) [%],%Inh (PDGFRA) [%],%Inh (PDGFRB) [%]
COc1cc(Nc2nccc(N3CCC(NC(=O)C4COc5ccccc5O4)C3)n2)cc(OC)c1OC (stereo not drawn) [GSK1379761],7,97.3,21,49,37,42,28,5,2,0,0,10,0,0,3,4,0,10,1,45
COC(=O)c1c(-c2ccccc2)c2cc(Br)ccc2c(=O)n1Cc1ccc(NC(=O)CCC(=O)O)cc1,1,0,7,18,11,0,2,0,14,15,17,0,2,18,2,15,7,0,16,57
CCS(=O)c1ccc(-c2coc3ccc(-c4nnc(C)o4)cc23)cc1 (stereo not drawn),0,0,0,0,0,0,11,0,0,0,0,33,0,20,0,0,0,2,0,0
COC(=O)c1c(-c2ccccc2)c2cc(C)ccc2c(=O)n1Cc1ccccc1,0,0,0,0,0,100,0,0,0,24,20,1,0,10,0,0,0,0,42,90
CCCC(=O)Nc1n[nH]c2ncc(-c3cccc4ccccc34)cc12 [SB-642057],0,9,0,0,0,11,28,24,0,4,5,0,0,0,0,27,35,34,0,12
COc1ccc(-c2cc3c(C)nc(N)nc3n([C@H]3CC[C@H](O)CC3)c2=O)cn1,0,0,0,0,0,2,0,13,0,7,11,0,21,0,0,0,0,0,0,0
COC(=O)c1c(-c2ccccc2)c2cc(Br)ccc2c(=O)n1Cc1ccc(S(C)(=O)=O)cc1,17,0,20,3,6,0,15,0,4,24,17,26,6,35,2,23,5,0,8,73
Cc1nnc(-c2ccc3ncn(-c4ccc(S(C)=O)cc4)c3c2)o1 (stereo not drawn),0,0,17,2,13,3,0,0,0,8,14,0,2,4,2,0,0,14,17,30
Nc1n[nH]c2nnc(-c3ccccc3)c(-c3ccccc3)c12 [GW554060],0,0,0,0,0,100,28,0,9,0,0,0,0,0,0,0,0,20,0,2
Nc1ncnc2c1ncn2-c1cccc(F)c1 [SKF-97560],21,25,0,0,0,18,48,0,28,5,0,0,5,12,3,27,1,10,43,58
CN1C(=O)C(Nc2ccccc2)=C(c2ccccc2)C1=O [SB-300079],0,0,0,0,0,32,19,0,0,0,0,0,0,0,0,0,0,12,0,24
Cl.c1ccc(Cn2cnc3cc(Nc4ncnc5ccccc45)ccc32)cc1 [GW272142],0,16,0,0,7,14,0,0,26,0,0,0,0,58,9,0,0,29,0,6
COc1cc2ncn(-c3cc(OCc4ccncc4Br)c(C(N)=O)s3)c2cc1OC [GW854278],0,2,0,0,0,25,10,0,0,1,14,0,8,12,16,0,14,5,39,58
Nc1nccc2scc(-c3ccc4c(c3)CCN4C(=O)Cc3ccccc3)c12 [GSK2576924],0,14,0,0,18,23,8,0,7,18,0,55,0,0,30,0,9,17,4,43
Cc1cc(Nc2nc(-c3cccc(C)n3)nc3ccccc23)ccn1 [GW872411],0,6,0,0,0,16,0,0,0,0,15,0,0,0,17,0,0,0,0,0
COc1cc(Nc2nccc(N3CCC(NC(=O)C(C)c4ccc(Cl)cc4)C3)n2)cc(OC)c1OC (stereo not drawn) [GSK1379757],0,95.5,0,0,19,0,0,0,0,10,11,22,0,0,0,0,0,0,0,14
Cc1cccc(-c2cc(-c3c[nH]nc3-c3ccccn3)ccn2)c1 [GW679395],0,7,0,0,0,19,6,32,0,24,22,1,0,0,0,5,0,1,0,61
Cc1nc(N(C)[C@H]2CN(C(=O)CC#N)CC[C@H]2C)c2cc[nH]c2n1,4,11,7,0,0,0,0,7,0,0,0,0,0,2,15,0,0,0,0,0
OCCCNc1nccc(-c2c(-c3cccc(C(F)(F)F)c3)nn3cc(C(F)(F)F)ccc23)n1 [GW630813],0,5,0,0,1,0,0,92.7,0,0,0,3,0,0,12,11,0,19,0,6
O=C1NC(=O)C(c2ccccc2)=C1Nc1cccc(O)c1 [SB-390534],13,0,0,14,0,3,100,0,0,0,16,26,0,0,0,0,6,0,0,0
CCC(=O)c1c(-c2ccccc2)c2cc(Cl)ccc2c(=O)n1Cc1cc(S(C)(=O)=O)n(CC(F)F)n1,0,0,0,0,0,0,0,0,0,0,0,0,0,0,0,0,4,0,0,0

# From publication PMC5540273 (PLoS ONE, 2017)
